An excerpt weighted towards active compounds, which were near 9.6% of everything screened.
PostGolgi ctrl: yeast control strain growth, post-Golgi counter-screen | inhibition, % at 10 µM | 98,000 compounds, 5% hits | AID 738 | efflux-deficient yeast background strain, growth absorbance A615, 16 h
DAT uptake mod: human DAT dopamine uptake with cocaine, either direction. 110,000 compounds, 1.3% hits. AID 449768. B-score at 10 µM. Q01959. LLC-PK1 hDAT cells, [14C]-dopamine uptake with cocaine IC80; actives deviate in either direction;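 active means Z score or B-score, a plate-position-corrected score, falls beyond the plate's 99.7% confidence bounds, in either direction; inactive means both scores lie inside the 99.7% bounds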;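 further: scored against the spread of the other compound wells on the same plate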
Target sequence (Q01959 whole entry, looked up): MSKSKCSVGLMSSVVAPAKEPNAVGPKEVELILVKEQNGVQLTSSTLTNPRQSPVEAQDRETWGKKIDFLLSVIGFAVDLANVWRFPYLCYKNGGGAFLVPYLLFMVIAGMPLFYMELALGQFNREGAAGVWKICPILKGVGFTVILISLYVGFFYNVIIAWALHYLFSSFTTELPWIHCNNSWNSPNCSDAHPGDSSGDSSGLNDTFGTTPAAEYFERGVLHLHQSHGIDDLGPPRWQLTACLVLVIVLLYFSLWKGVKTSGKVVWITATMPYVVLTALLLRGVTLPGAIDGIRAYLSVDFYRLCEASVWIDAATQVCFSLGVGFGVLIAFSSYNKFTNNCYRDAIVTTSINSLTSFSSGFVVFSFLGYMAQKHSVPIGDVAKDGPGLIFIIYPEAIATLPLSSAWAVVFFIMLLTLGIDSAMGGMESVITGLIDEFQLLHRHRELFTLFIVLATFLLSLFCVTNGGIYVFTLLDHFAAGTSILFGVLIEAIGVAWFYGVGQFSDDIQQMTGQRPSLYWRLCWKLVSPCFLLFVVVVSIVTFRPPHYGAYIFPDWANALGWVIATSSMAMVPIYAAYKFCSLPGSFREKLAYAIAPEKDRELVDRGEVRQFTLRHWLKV
PLAP activator: human PLAP activation. 96,000 compounds, 1.2% hits. activation fold at 20 µM. AID 696. P05187. purified PLAP enzyme, luminescent substrate read-out; active compounds read high; in the data active means activation fold above about 2
PostGolgi yeast: growth inhibition of a yeast mutant, post-Golgi transport screen | inhibition, % at 10 µM | AID 739 | post-Golgi transport phenotypic cell assay | 98,000 compounds, 0.9% hits;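 further: yeast cells grown in 1536-well plates; yeast grown about 18 h at 30C before absorbance read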
Cav32 inh: human Cav3.2 channel inhibition, primary screen | O95180 | Cav3.2-expressing cells, Fluo-4 calcium fluorescence FDSS; active compounds read low | B-score at 10 µM | 100,000 compounds, 4% hits | AID 449739;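 active means single-dose well whose peak fluorescence ratio is a statistical outlier from its plate by either plate-standardised score or position-corrected B-score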
Numbers without * were called inactive. Unless noted, no stated cut-off is given here; in the data, active means inhibition above about 30%; inactive means the rest.

Results for CCOC(=O)c1ccc(NC(=O)CC2C(=O)N(c3ccc(F)cc3)C(=O)N2CCC(C)C)cc1 (stereo not given) ?
PostGolgi ctrl: 2; DAT uptake mod: 2.4; PLAP activator: 1.5; PostGolgi yeast: -5; Cav32 inh: -4.5*

Results for CCCN1C(=O)S/C(=C\c2ccc(N3CCOCC3)cc2C)C1=O ?
PostGolgi ctrl: 4; DAT uptake mod: -0.14; PLAP activator: 1.1; PostGolgi yeast: 0; Cav32 inh: -0.83

What do the screens show for `CC(=O)Nc1ccc(S(=O)(=O)N2CCSC2c2ccc(C)cc2)cc1` (stereo not given)?
PostGolgi ctrl: 22; DAT uptake mod: 2.2; PLAP activator: 0.9; PostGolgi yeast: -5; Cav32 inh: -4.2*

How did COC(=O)C1=C(C)N(CCCC(=O)O)C(=O)NC1c1ccccc1OS(=O)(=O)c1ccc([N+](=O)[O-])cc1 (stereo not given) do in these assays?
DAT uptake mod: -0.14; Cav32 inh: 1.1

What do the screens show for `Cc1cc(=O)oc2ccc(OCC(=O)N(Cc3ccc(F)cc3)Cc3ccco3)cc12`?
PostGolgi ctrl: 44*; DAT uptake mod: 1.2; PLAP activator: 1.5; PostGolgi yeast: -4; Cav32 inh: -5.1*

What do the screens show for `COc1ccc(N2CCN(C(=S)Nc3cc(C)ccc3C)CC2)cc1`?
PostGolgi ctrl: 2; DAT uptake mod: -4.7*; PLAP activator: 1; PostGolgi yeast: 18; Cav32 inh: 0.59

How did CC(C)CC(=O)O/N=C1\C(=O)N(Cc2ccc(Cl)cc2)c2ccc([N+](=O)[O-])cc21 do in these assays?
PostGolgi ctrl: 33*; DAT uptake mod: -0.7; PLAP activator: 1; PostGolgi yeast: 8; Cav32 inh: -0.93

Results for CCOc1ccc(-c2nc(CSc3nncs3)cs2)cc1OC ?
PostGolgi ctrl: 7; DAT uptake mod: -0.43; PLAP activator: 1.2; PostGolgi yeast: 4; Cav32 inh: 0.03

How did O=C(OCC(=O)N1CCN(C(=O)c2ccco2)CC1)c1ccccc1O do in these assays?
PostGolgi ctrl: 1; DAT uptake mod: 0.47; PLAP activator: 1.1; PostGolgi yeast: -4; Cav32 inh: 0.95

How did Cc1cc(Oc2ccc(C#N)cc2)nc(NCc2ccccc2)n1 do in these assays?
PostGolgi ctrl: 31*; DAT uptake mod: 0.93; PLAP activator: 0.7; PostGolgi yeast: 4; Cav32 inh: 0.17

Results for COCCCNC(=O)c1c(N)n(-c2cccc(S(N)(=O)=O)c2)c2nc3ccccc3nc12 ?
PostGolgi ctrl: -1; DAT uptake mod: -0.67; PLAP activator: 1.5; PostGolgi yeast: -7; Cav32 inh: -0.29

How did COC(=O)C(O)(CC(=O)Nc1ccccc1OC)C(F)(F)F (stereo not given) do in these assays?
DAT uptake mod: 0.63; Cav32 inh: -0.9

How did O=C(N/N=C/C=C/c1ccccc1)c1cccc(Br)c1 do in these assays?
PostGolgi ctrl: 6; DAT uptake mod: 0.86; PLAP activator: 1.1; PostGolgi yeast: 1; Cav32 inh: -1.2

Results for CCCCOCCCNC(=O)c1cccs1 ?
PostGolgi ctrl: -2; DAT uptake mod: 0.0069; PLAP activator: 0.9; PostGolgi yeast: -1; Cav32 inh: -1.1

What do the screens show for `Cc1ccc(C)c2[nH]c(=O)c(CN(Cc3ccco3)C(=O)Nc3ccccc3)cc12`?
PostGolgi ctrl: 42*; DAT uptake mod: 0.085; PLAP activator: 1.3; PostGolgi yeast: -6; Cav32 inh: -6*

How did O=S(=O)(c1ccccc1)c1nc(-c2ccco2)oc1NCCCN1CCOCC1 do in these assays?
PostGolgi ctrl: 7; DAT uptake mod: 0.038; PLAP activator: 1.3; PostGolgi yeast: -2; Cav32 inh: 0.7

What do the screens show for `CC1(C)Cc2c(sc3c2c(=N)n(Cc2ccco2)c(=O)n3CC(=O)Nc2ccccc2)CO1`?
PostGolgi ctrl: 5; DAT uptake mod: 0.86; PLAP activator: 1; PostGolgi yeast: -8; Cav32 inh: -1.2

What do the screens show for `O=C(Nc1ccc(S(=O)(=O)N2CCOCC2)cc1)c1ccc(CN2CCc3ccccc3C2)cc1`?
PostGolgi ctrl: -1; DAT uptake mod: 0.45; PLAP activator: 1; PostGolgi yeast: 0; Cav32 inh: -0.7

What do the screens show for `Cc1nn(Cc2ccc([N+](=O)[O-])cc2)c(=O)n1-c1c(F)cccc1F`?
PostGolgi ctrl: 16; DAT uptake mod: 0.88; PLAP activator: 1; PostGolgi yeast: -3

What do the screens show for `COc1ccc(C2SCCN2S(=O)(=O)c2ccc(NC(C)=O)cc2)cc1` (stereo not given)?
PostGolgi ctrl: 12; DAT uptake mod: -0.24; PLAP activator: 1; PostGolgi yeast: -2; Cav32 inh: -0.39

Results for O=C(c1ccccc1Sc1cccc2ccccc12)N1CCOCC1 ?
DAT uptake mod: -0.18; Cav32 inh: -1.5

Results for COc1ccc(-c2cc(C(F)(F)F)c3c(=O)n(-c4ccccc4)[nH]c3n2)cc1 ?
PostGolgi ctrl: 33*; DAT uptake mod: -0.0092; PLAP activator: 1.2; PostGolgi yeast: 13; Cav32 inh: -0.37

What do the screens show for `Cc1nc2sc3c(c2c(=O)o1)CCCC3`?
PostGolgi ctrl: 0; DAT uptake mod: -1.2; PLAP activator: 1.3; PostGolgi yeast: 10; Cav32 inh: 0.033

Results for CCOc1cc(C2C(C(=O)OC)=C(C)N=C3SC(C)C(=O)N32)ccc1OC(C)=O (stereo not given) ?
PostGolgi ctrl: 2; DAT uptake mod: 1.4; PLAP activator: 1.2; PostGolgi yeast: -5; Cav32 inh: -2.6

Results for O=C(CN1CCOCC1)Nc1nc(-c2ccc3c(c2)CCN3S(=O)(=O)c2ccccc2)cs1 ?
PostGolgi ctrl: 11; DAT uptake mod: 1.5; PLAP activator: 2*; PostGolgi yeast: 5; Cav32 inh: 0.0022

What do the screens show for `CSc1nc(N)nc(-c2cccs2)c1C#N`?
PostGolgi ctrl: 19; DAT uptake mod: -0.61; PLAP activator: 0.7; PostGolgi yeast: -4; Cav32 inh: 2.9

Results for CCNc1cc2oc(=O)c(CN3CCOCC3)c(C)c2cc1C ?
PostGolgi ctrl: 1; DAT uptake mod: 0.0097; PLAP activator: 2*; PostGolgi yeast: 7; Cav32 inh: -0.6

What do the screens show for `Cn1cccc1Cc1nnc(SCC(=O)Nc2ccc(F)cc2)n1-c1ccc(F)cc1`?
PostGolgi ctrl: 10; DAT uptake mod: 0.067; PLAP activator: 1.4; PostGolgi yeast: -3; Cav32 inh: -4.2*

What do the screens show for `COc1cc2c(cc1NS(=O)(=O)N1CCCC1)oc1ccccc12`?
PostGolgi ctrl: 49*; DAT uptake mod: 1.5; PLAP activator: 1; PostGolgi yeast: 21; Cav32 inh: -5.6*

Results for CCNC(=O)/N=C1/NC(=O)C(C(C)C)O1 (stereo not given) ?
PostGolgi ctrl: -2; DAT uptake mod: 0.00059; PLAP activator: 1; PostGolgi yeast: -4; Cav32 inh: 0.24

What do the screens show for `CC(C)COC(=O)C1[C@H]2C(=O)N(Cc3cccs3)C[C@]23C=C[C@H]1O3` (stereo not given in full)?
PostGolgi ctrl: 7; DAT uptake mod: -0.95; PLAP activator: 1.4; PostGolgi yeast: -9; Cav32 inh: -0.68

What do the screens show for `CC(C)Sc1nc(N)nc(-c2cccs2)c1C#N`?
PostGolgi ctrl: 80*; DAT uptake mod: 0.084; PLAP activator: 0.8; PostGolgi yeast: 13

Results for Cc1ccc(-c2nnc(N3CCN(C(=O)c4ccco4)CC3)c3ccccc23)cc1 ?
PostGolgi ctrl: 24; DAT uptake mod: 2.9*; PLAP activator: 1.6; PostGolgi yeast: 0; Cav32 inh: 0.0084
